In the library only some 5% were active in any assay of this set; here they are far more common.
LmPK inhibitor: blocks Leishmania mexicana pyruvate kinase activity; Potency, µM (titrated, usually from 57.5 µM), for the others: top-dose activity change, negative = inhibition, usual class: inhibitors; 0.37% of 290,000 active; AID 1721; Q27686; purified LmPK, Kinase-Glo ATP luminescence, 1 h; also: potency is read from the fitted curve at half-maximal effect
Target sequence (Q27686 whole entry, looked up): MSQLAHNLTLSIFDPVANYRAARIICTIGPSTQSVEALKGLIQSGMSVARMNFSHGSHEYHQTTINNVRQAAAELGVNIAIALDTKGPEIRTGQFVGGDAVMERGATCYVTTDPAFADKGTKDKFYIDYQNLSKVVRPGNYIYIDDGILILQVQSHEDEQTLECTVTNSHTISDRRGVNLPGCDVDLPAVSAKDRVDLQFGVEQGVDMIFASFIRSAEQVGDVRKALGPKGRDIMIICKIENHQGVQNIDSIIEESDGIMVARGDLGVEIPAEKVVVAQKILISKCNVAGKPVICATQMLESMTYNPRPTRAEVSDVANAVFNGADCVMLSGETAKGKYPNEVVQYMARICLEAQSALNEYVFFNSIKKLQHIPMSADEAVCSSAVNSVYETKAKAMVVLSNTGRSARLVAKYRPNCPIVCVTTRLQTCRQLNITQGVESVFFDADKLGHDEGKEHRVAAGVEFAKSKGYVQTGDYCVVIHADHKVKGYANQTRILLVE
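Screened at intermediate enzyme activity to detect both inhibitors and activators: LmPK at 0.1 nM, with a 0.5 nM enzyme column as activation reference. PEP 0.5 mM, ADP 0.1 mM; ATP detected by luminescence after 1 h.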
Tb PYK inh: blocks Trypanosoma brucei pyruvate kinase | Potency, µM (top dose mostly 76.8 µM), for the others: top-dose activity, negative = inhibition, hits mostly inhibitors | TbPYK enzyme, Kinase-Glo Plus ATP luminescence, 45 min | AID 624173 | 0.12% of 410,000 active; also: potency is read from the fitted curve at half-maximal effect; nearly all actives have a fitted effect of over 50% in size
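Assay buffer: 50 mM TEA pH 7.2, 100 mM KCl, 10 mM MgCl2, 0.05% BSA, 0.01% Tween-20. Pyruvate kinase from T. brucei plus substrate met compound, then ADP (130 uM final). Luminescence was read post 45 min RT.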
VACV mCherry inh: inhibitors of vaccinia virus infection (mCherry reporter signal); Vaccinia virus mCherry reporter infection, fluorescence; AID 720579; Potency, µM (titrated, usually from 36.5 µM), without a hit: at the top dose activity change, negative = inhibition, hits mostly inhibitors; 0.63% of 310,000 active; calls by dose curve; tested in A549 cells; also: potency is read from the fitted curve at half-maximal effect; nearly all actives have a fitted effect of over 35% in size
HCMV inh: blocks human cytomegalovirus replication; HFF cells, HCMV-luciferase reporter, 72 h; stronger effect = lower value; activity change, negative = inhibition, % at 57.5 µM; 4.5% of 410,000 active; in the data active = activity change below about -60%; inconclusive = no clear call, values can overlap the other calls; inactive = above about -39%
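HFF cells seeded 16 h at 37C, treated with compounds, infected with luciferase-reporter HCMV at MOI 1 PFU/cell; luciferase read at 72 h post infection, normalized to buffer-only and Salinomycin controls.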
Vaccinia Venus: inhibitors of vaccinia virus (Venus reporter) | Vaccinia virus Venus reporter expression, fluorescence | Potency, µM (series often up to 36.5 µM), without a hit: top-dose activity change, negative = inhibition, most hits filed as inhibitors | 0.46% of 330,000 active | AID 720580; calls by dose curve; tested in A549 cells; also: potency is read from the fitted curve at half-maximal effect; nearly all actives have a fitted effect of over 30% in size
* marks the source's active call; other numbers are inactive results; i = inactive; ? = inconclusive; nt = not tested or not shown; ! = repeats disagree; [ ] = remark or other dose. Unless noted, calls follow the shape of the dose curve; as a rule, active = well fitted curve in the direction sought with a large enough effect; inconclusive = small, poorly fitted or top-dose-only effect, or another doubt; inactive = no such curve, though single readings can be large; an effect the other way counts as inactive or inconclusive. % is scaled to controls: 0 for no effect and ±100 for the full control effect.

SMILES	LmPK inhibitor	Tb PYK inh	VACV mCherry inh	HCMV inh	Vaccinia Venus
C=CC(=O)Nc1cccc(Oc2cc(Cl)nc3[nH]ccc23)c1	nt	-3%	?	-17	1.6µM*
CCCCNC(=O)CCNS(=O)(=O)c1ccc(C)cc1	0%	1%	-20%	1	-10%
O=C(Nc1ccc(Cc2ccncc2)cc1)c1ccc(S(=O)(=O)N2CCCC2)cc1	3%	41%	-24%	-87*	-2%
Oc1ccc(CNc2ccc(F)cc2)c2cccnc12	18%	-11%	nt	-14	nt
CCc1ccc(CNC(=O)CCCn2ccc3cc(S(=O)(=O)N4CCCC4)ccc32)cc1	nt	3%	?	-89*	?
O=C(NCCn1ccc2ccccc21)c1ccc(S(=O)(=O)N2CCCCC2)cc1	9%	-1%	i	-67*	-5%
CN(Cc1ccccc1)C(=O)C1CCC(CNS(=O)(=O)c2cccc3cccnc23)CC1 (stereo unspecified)	-3%	2%	nt	-62*	nt
O=C1NC(=O)N(Cc2ccccc2)C(=O)/C1=C/C=C/c1ccco1	5%	6%	nt	0	nt
O=C1c2cccc3cccc(c23)C(=O)N1Cc1cccnc1	-5%	-9%	-14%	33	-6%
Cc1nc2ccccc2n1-c1nc(-c2ccco2)cc(C(F)(F)F)n1	-12%	3%	?	-104*	?
COc1cccc(/C=C/C(=O)OCC(=O)Nc2ccccc2Sc2ccccc2)c1	-2%	2%	-6%	-65*	-9%
CCOC(=O)c1sc2nc(C)nc(SCC(=O)N(CC)C3CCS(=O)(=O)C3)c2c1C (stereo unspecified)	7%	7%	nt	-73*	nt
CCOC(=O)C1(CC2CC2)CCN(Cc2ccc(O)c(Cl)c2)CC1	-4%	nt	nt	nt	nt
C[C@@H]1CN([C@H](C)CO)C(=O)CCCn2cc(nn2)CO[C@H]1CN(C)C(=O)Nc1ccnc(N2CCOCC2)c1	nt	0%	i	46	-5%
CC1=C(C(=O)Nc2cccc([N+](=O)[O-])c2)C2(CCC(C)CC2)OC1=O (stereo unspecified)	0%	3%	-21%	28	-12%
CCNC(=S)N/N=C(\C)c1ccc(N2CCOCC2)cc1	0%	-2%	i	-16	-14%
O=Nc1ccc(O)c2ncccc12	5%	1%	nt	-98*	nt
Cc1nc2c(-c3ccc(F)cc3)c(C)nn2c(C)c1CCC(=O)NCc1cccc(Cl)c1	nt	0%	-19%	2	-20%
Cc1ccc(S(=O)(=O)NCc2ccncc2)c(C)c1C	2%	-5%	-15%	-83*	-17%
Cc1n[nH]c(C)c1S(=O)(=O)N1CCCC(C(=O)Nc2nccs2)C1 (stereo unspecified)	2%	2%	-6%	-98*	-11%
CC(C)Cc1ccc(C(C)C(=O)Nc2ccc(O)cc2)cc1 (stereo unspecified)	-2%	-8%	nt	-66*	nt
O=C1c2ccc3c4c(ccc(c24)C(=O)N1c1cccc(O)c1)C(=O)N(c1cccc(O)c1)C3=O	8%	-3%	nt	-88*	nt
CN1/C(=C/C=C/c2n(C)c3cc([N+](=O)[O-])c([N+](=O)[O-])cc3[n+]2C)C(C)(C)c2ccccc21	nt	?	-23%	-67*	51%
COc1ccc(Nc2nc(-c3ccccc3)nc3ccccc23)cc1S(=O)(=O)N1CCOCC1	5%	0%	nt	-60*	nt
N#C[C@H]1C(O)C(O)c2ccccc2N1C(=O)c1ccccc1 (stereo partly specified)	nt	12%	1%	19	8%
SMILES	LmPK inhibitor	Tb PYK inh	VACV mCherry inh	HCMV inh	Vaccinia Venus
CC(C)(C)n1nnnc1C(c1ccnc2ccccc12)N1CCN(C/C=C/c2ccccc2)CC1 (stereo unspecified)	nt	4%	i	-6	-6%
CCC1(c2ccccc2)NC(=O)N(CC(=O)Nc2cccc(S(=O)(=O)N3CCCC3)c2)C1=O (stereo unspecified)	nt	-13%	nt	-5	nt
N#C/C(=C\c1ccc(OCc2ccc(F)cc2)cc1)C(=O)Nc1cccc(C(=O)O)c1	2%	9%	nt	-75*	nt
CCN(c1ccccc1)S(=O)(=O)c1ccc(NC(=O)c2nc(SC)ncc2Cl)cc1	nt	1%	-29%	-86*	-7%
COc1ccccc1-c1cnc(C(O)c2ccc(Cl)c(F)c2)[nH]1 (stereo unspecified)	nt	-2%	i	-25	-15%
Nc1ccc2oc(-c3ccccc3Cl)cc(=O)c2c1O	1%	8%	0.79µM*	-8	0.89µM*
CN(C)C=Nc1ncc2c3ccccc3n(CCN(C)C)c2c1C#N	1%	2%	nt	-98*	-11%
CCOC(=O)CSc1ccc(C(=O)N2CCN(C)CC2)cc1[N+](=O)[O-]	-1%	1%	-3%	-5	-9%
CCOc1ccccc1CN1CCNC(=O)C1CC(=O)NCc1nccn1CC (stereo unspecified)	1%	-10%	-13%	-67*	-6%
CC(=O)OC1C(=O)N(Cc2ccccc2)C1c1ccc(C)cc1 (stereo unspecified)	nt	-1%	-25%	-1	-6%
O=C(C1CCN(c2nnnn2-c2ccccc2)CC1)N1CCN(c2ccccc2)CC1	0%	5%	nt	-29	nt
Cc1ccc(NC(=O)Cn2c(C)cc(C)c(C#N)c2=O)cc1F	nt	7%	-11%	3	-5%
O=C(N/N=C/c1ccc(N2CCOCC2)o1)c1cccc([N+](=O)[O-])c1	-3%	13µM*	i	-17	-19%
CC(=O)c1cc(-c2ccccc2)n(CC(=O)NC(C)(C)C)c1C	12%	7%	1%	10	-11%
O=C(/C=C\c1cccs1)c1c(O)ccc2ccc(=O)oc12	5%	8%	-26%	-62*	-22%
COc1cc(C2Oc3ccccc3C=C2[N+](=O)[O-])cc(OC)c1OC (stereo unspecified)	3%	-17%	nt	-104*	nt
CN1CCN(c2ccc(Cl)cc2NC(=O)c2nn(-c3ccccc3)c(=O)c3ccccc23)CC1	-5%	3%	-11%	15	-5%
COc1ccccc1C1CN(CCNC(=O)c2sccc2Cl)Cc2ccccc2O1 (stereo unspecified)	nt	nt	-13%	nt	4%
O=C1C2C3C=CC(C3)C2C(=O)N1CNc1ccccn1 (stereo unspecified)	8%	-5%	-22%[1.46 µM]	-11	-8%
Cc1ccccc1CNC(=O)c1cc2cccc3c2n1CC(C)S3 (stereo unspecified)	nt	2%[15.4 µM]	i	0	-14%
O=C(Nc1cccc(Cl)c1)C1CCCN1S(=O)(=O)c1cccc2cccnc12 (stereo unspecified)	nt	1%	-16%	14	-11%
O=C(C1=C(c2ccccc2)C(=O)c2ccccc2C1=O)c1ccccc1	0%	3%	?	-99*	-13%
O=C(O)CCn1cc(C=C2C(=O)NC(=S)NC2=O)c(-c2cc3ccccc3oc2=O)n1	6%	14µM*	-10%	4	23%
O=Cc1cn(Cc2c(F)cccc2Cl)c2ccccc12	2%	-2%	nt	-14	nt
NC1=NC[C@H](Cc2ccc(O)cc2)N1CCC12CC3CC(CC(C3)C1)C2	-2%	-2%	-21%	-73*	-16%

Compound activity: PubChem BioAssay, National Center for Advancing Translational Sciences (NCATS)
